# Results from PubChem BioAssay (NCATS).
# Records with an inconclusive call do not appear. Entries that show only a call come without a potency. Values without a mark were called inactive. The source made the active and inactive calls. Unless noted, the call rests on the fitted dose curve.
# Tests used:
# [1] = qHTS assay for small molecule agonists of the antioxidant response element (ARE) signaling pathway (AID 651741; active means well fitted activation curve with a large enough effect in the signal ratio; the % refers to the signal ratio; further: potency means the concentration at half of the fitted maximal effect); details: HepG2 ARE-bla reporter, beta-lactamase FRET ratio, 16 h; series mostly up to 96 µM
# How it was run: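 CellSensor ARE-bla HepG2 cells (2,000/well) carrying ARE-driven beta-lactamase, exposed 16 h at 37 C. LiveBLAzer B/G FRET substrate added for 2 h at room temperature; fluorescence intensity read.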
# [2] = qHTS assay for small molecule activators of the nuclear factor-kappa B (NF-kB) signaling pathway (AID 651749; active means well fitted activation curve with a large enough effect in the signal ratio; the % refers to the signal ratio); details: NF-kB-bla ME-180 cells, beta-lactamase FRET ratio, 16 h; activation: active compounds read high
# How it was run: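 NF-kB-bla ME-180 cells carrying a beta-lactamase reporter under an NF-kB response element, 2,000 cells/well, exposed to compound for 16 hr at 37C; FRET-based beta-lactamase fluorescence read-out of pathway activation.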
# [3] = target: Peroxisome proliferator-activated receptor gamma (Homo sapiens) (UniProt P37231); test: qHTS assay for small molecule antagonists of peroxisome proliferator-activated receptor gamma signaling (AID 588537; active means well fitted inhibition curve with a large enough effect in the signal ratio, with a control signal flat, not every such curve was filed as active; the % refers to the signal ratio;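 further: reporter cells co-stimulated with 50 nM rosiglitazone agonist during compound treatment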); details: HEK293 PPARg-UAS-bla, beta-lactamase ratio, antagonist mode; series mostly up to 76.8 µM
# Peroxisome proliferator-activated receptor gamma (Homo sapiens), sequence (P37231 whole entry, looked up): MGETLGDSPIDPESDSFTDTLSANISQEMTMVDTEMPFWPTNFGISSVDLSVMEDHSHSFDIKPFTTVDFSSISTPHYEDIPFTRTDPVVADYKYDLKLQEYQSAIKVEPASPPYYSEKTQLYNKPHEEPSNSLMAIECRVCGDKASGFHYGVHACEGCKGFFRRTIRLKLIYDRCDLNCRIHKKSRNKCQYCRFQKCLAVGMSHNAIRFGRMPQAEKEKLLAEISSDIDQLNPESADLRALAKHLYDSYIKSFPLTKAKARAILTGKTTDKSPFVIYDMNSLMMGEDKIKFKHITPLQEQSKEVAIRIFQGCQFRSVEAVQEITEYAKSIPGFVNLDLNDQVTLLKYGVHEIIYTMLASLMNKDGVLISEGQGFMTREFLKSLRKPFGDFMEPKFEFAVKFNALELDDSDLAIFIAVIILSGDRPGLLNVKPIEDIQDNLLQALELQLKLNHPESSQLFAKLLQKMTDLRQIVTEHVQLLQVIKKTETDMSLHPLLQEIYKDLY
# How it was run: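 PPARγ-UAS-bla HEK293 cells (3000/well) in 1% charcoal/dextran-stripped FBS are treated with compound, then stimulated with 50 nM rosiglitazone for 16 h at 37 °C. Read-out is CCF4 β-lactamase fluorescence after 2 h at RT. IC50 comes from Hill fits normalised to rosiglitazone and DMSO.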
# [4] = target: Vitamin D3 receptor (Homo sapiens) (UniProt P11473); test: qHTS assay for small molecule antagonists of vitamin D receptor signaling (AID 588541); details: HEK293T VDR-UAS-bla, beta-lactamase ratio, antagonist mode; series mostly up to 76.7 µM;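 further: receptor activated by calcitriol during compound treatment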
# Vitamin D3 receptor (Homo sapiens), sequence (P11473 whole entry, looked up): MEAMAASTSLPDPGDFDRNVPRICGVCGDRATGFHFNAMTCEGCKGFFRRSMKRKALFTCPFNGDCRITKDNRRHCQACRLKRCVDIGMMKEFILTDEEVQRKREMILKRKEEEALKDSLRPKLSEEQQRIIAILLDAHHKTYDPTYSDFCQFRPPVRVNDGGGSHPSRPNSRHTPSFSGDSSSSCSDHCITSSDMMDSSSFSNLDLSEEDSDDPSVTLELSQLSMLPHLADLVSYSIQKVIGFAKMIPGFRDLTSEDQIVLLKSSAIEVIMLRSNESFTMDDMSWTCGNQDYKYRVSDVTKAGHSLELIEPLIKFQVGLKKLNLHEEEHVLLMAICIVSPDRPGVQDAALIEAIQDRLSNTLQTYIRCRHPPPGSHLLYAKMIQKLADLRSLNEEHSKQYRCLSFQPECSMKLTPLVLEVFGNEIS
# How it was run: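 VDR-UAS-bla HEK293T cells in 2% charcoal-stripped FBS were stimulated with 1-alpha,25-dihydroxyvitamin D3 (3 nM final) plus compound for 16 h at 37 C. The beta-lactamase CCF4 readout was normalized to 50 nM agonist and DMSO, and Hill fits gave IC50.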
# [5] = target: Thyroid hormone receptor beta (Homo sapiens) (UniProt P10828); test: qHTS assay for small molecule antagonists of thyroid hormone receptor beta signaling (AID 588547; active means well fitted inhibition curve with a large enough effect in the signal ratio, with a control signal flat, not every such curve was filed as active; the % refers to the signal ratio;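 further: cells stimulated with 0.4 nM T3 agonist during compound exposure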); details: TR-UAS-bla HEK293, beta-lactamase ratio, antagonist mode, 18 h
# Thyroid hormone receptor beta (Homo sapiens), sequence (P10828 whole entry, looked up): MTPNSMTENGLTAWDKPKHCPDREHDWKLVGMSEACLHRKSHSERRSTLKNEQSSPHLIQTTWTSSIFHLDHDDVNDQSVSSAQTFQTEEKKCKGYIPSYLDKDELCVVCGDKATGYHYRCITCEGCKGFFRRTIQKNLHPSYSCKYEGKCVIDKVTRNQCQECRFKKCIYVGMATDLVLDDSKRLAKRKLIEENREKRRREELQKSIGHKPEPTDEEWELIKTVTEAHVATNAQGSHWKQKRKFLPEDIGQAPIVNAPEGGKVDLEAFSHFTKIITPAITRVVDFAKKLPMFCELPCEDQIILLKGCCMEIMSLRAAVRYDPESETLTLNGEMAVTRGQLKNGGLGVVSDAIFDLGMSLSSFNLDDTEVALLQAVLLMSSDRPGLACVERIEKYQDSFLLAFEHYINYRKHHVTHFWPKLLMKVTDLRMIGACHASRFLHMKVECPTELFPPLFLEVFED
# How it was run: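 TR-UAS-bla GripTite HEK293 cells in 2% charcoal/dextran FBS medium; compounds 0.59 nM to 92 uM with T3 at 0.4nM final, 18 h at 37 C. Beta-lactamase read by CCF4 fluorescence (460/530 nm); Hill fits gave IC50 and efficacy.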
# [6] = qHTS for Inhibitors of the vitamin D receptor (VDR): Hit Validation using a Texas Red Assay (AID 602201; active means well fitted curve in the direction sought with a large enough effect; further: potency means the concentration at half of the fitted maximal effect); details: VDR coregulator binding, Texas Red fluorescence polarization, agonist-bound VDR ligand-binding domain; series mostly up to 57.1 µM
# How it was run: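 Fluorescence polarization with 1.5 uM VDR-LBD, LG19078 and 7 nM Texas Red (final). After 2 hours at ambient temperature, read at Ex 595 nm/Em 615 nm.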
smiles,measurement,setting,value
C=CCCCCCCCCCC,Potency,[1],inactive
CC(C)CCCCCCCCCCCCCCC(=O)O,activation,[2],-0.531%
CCCCCCCCCCCC[N+](C)(C)C,Potency,[3],inactive
same,Potency,[4],inactive
same,Potency,[1],19.3 µM (active)
same,activation,[2],-3.69%
CCC(O)OCCCOC (centres undefined),Potency,[3],inactive
same,Potency,[4],inactive
same,activity change % (negative = inhibition),[5],-6.47%
same,Potency,[1],inactive
same,activation,[2],1.22%
Cc1ccc2c(c1)C(=O)OC2=O,Potency,[3],inactive
same,Potency,[4],inactive
same,activity change % (negative = inhibition),[5],-5.6%
same,Potency,[1],inactive
C1=C/CC/C=C/CC/C=C/CC/1,Potency,[3],inactive
same,Potency,[4],inactive
same,activity change % (negative = inhibition),[5],0.305%
same,Potency,[1],inactive
same,activation,[2],0.104%
CCOC(=O)[C@H](C)Oc1ccc(Oc2nc3ccc(Cl)cc3o2)cc1,Potency,[3],inactive
same,Potency,[4],inactive
same,activity change % (negative = inhibition),[5],-0.0371%
same,activation,[2],-0.102%
CCCCCCC(C)OC(=O)COc1nc(F)c(Cl)c(N)c1Cl (centres undefined),activation,[2],3.49%
O=C(Nc1nc(-c2ccccn2)cs1)c1cc(Cl)ccc1[N+](=O)[O-],Potency,[6],inactive
Nc1ccc(Nc2ccccc2)cc1,Potency,[1],30.6 µM (active)
same,activation,[2],0.195%
O=S1(=O)C=C(Sc2nnc(-c3ccccc3)o2)c2ccccc21,Potency,[6],3.16 µM (active)
